Common to all, as to assay: NCI-60 one-dose screen, 48 h (100 = growth as untreated, 0 = no growth, -100 = all killed)
Conditions in all cases: 10 µM unless noted

Test [1] has as its system NCI-H23 lung.
Test [2] has as its system NCI-H226 lung.
The subject of test [3] is NCI-H322M lung.
For test [4], the system named is HOP-62 NSCLC.
The test system of test [5] is NCI-H460 lung.
In test [6] the test system is HOP-92 NSCLC.
Test [7] has as its system NCI-H522 lung.
Test [8] deals with A549/ATCC NSCLC.
Test [9] has as its system 786-0 renal.
Test [10] concerns COLO 205 colon.

Structures are written as SMILES. The panel holds about 83,000 compounds, 20% with a hit somewhere; the sample as a whole holds those more often.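 Assay: single dose, 48 h. Readout: percent growth (0 = no net growth; negative = cell death). Active: <10.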 A number with no mark means an inactive call. The source made the active and inactive calls.

In the case of `COc1ccc(N=Nc2c(N)nn3c(-c4ccc(F)cc4)ccnc23)cc1`, the growth in [1] is 43.7%; in test [2], 87.8%; in test [3] it was 84.3%; in test [4], 34.6%; in test [5], 64.7%; in test [6] it was 100%. For the same compound, the growth in test [7] was 86.5%; in test [8] it was 43%; in test [9], 92.3%; in test [10], 94.4%.
Regarding `COc1ccc(-n2c(NC(=O)N3CCN(C)CC3)c(C#N)c3ccccc32)cc1`, the growth was 33.8% in test [1]; 11.4% in [2]; 90.2% in test [3]; 30.5% in [4]; 30.7% in [5]; 44% in test [6]. Also, the growth is 61.1% in test [7], 45.3% in test [8], 44.2% in test [9] and 65.5% in [10].
With `COc1ccc2c(c1)C(Sc1ccc(Br)cc1)c1c(nc(N)c(C#N)c1N)O2` (stereo not given), the growth in test [1] is 79.1%; in [2], 83.1%; in [3], 84.2%; in test [4], 93.7%; in [5], 82.4%; in test [6], 111%. Besides, the growth in [7] is 77.1%; in [8] it was 89.7%; in test [9] it was 83%; in test [10], 90%.
Consider `CCN1C(=O)N(CC)C2NNC(Sc3c(C(=O)O)c4ccccc4n(CC(C)C)c3=O)=NC21` (stereo not given), for which the growth was 10.7% in test [1]; 51.2% in test [2]; 56.2% in test [3]; 34.1% in [4]; -1.23% (active) in [5]; 80.8% in [6]. Also, the growth is -32.3% (active) in [7], 20.9% in test [8], 26.9% in test [9] and -21.4% (active) in test [10].
For `COc1ccc2[nH]c(O)c(N=NC(=O)c3ccc4nc(-c5ccc(Cl)cc5)[nH]c4c3)c2c1`, the growth in [1] was 65.6%; in test [2], 77.5%; in [3] it was 85.9%; in [4], 48.9%; in [5] it was 101%; in test [6], 73.3%. The growth in test [7] was 35.3%; in test [8], 113%; in test [9], 90.6%; in [10] it was 18%.
`C/C(=N/O)c1ccc(NC(=O)CSc2nnc(-c3ccc(-c4nc5ccc(Cl)cc5[nH]4)cc3)o2)cc1`: the growth in test [1] was -59.5% (active); in test [2] it was -39% (active); in test [3], 3.18% (active); in test [4], -82% (active); in [5] it was -100% (active); in test [6], -53.4% (active). For the same compound, the growth in [7] is -48.6% (active); in test [8], -13.3% (active); in test [9] it was -66.1% (active); in test [10], 50.3%.
With `O=C(Nc1nc2ccccc2s1)Nc1ccccc1Cl`, the growth was 70.5% in [1]; 31.5% in [2]; 94.3% in test [3]; 12.2% in test [4]; 66.9% in [5]; 74.3% in test [6]. Further, the growth in [7] was 64.1%; in test [8], 74.5%; in test [9], 41%; in [10] it was 97.5%.
For the compound `N#CC1=C(c2ccco2)Nc2c(c(-c3ccccc3)nn2-c2ccccc2)C12C(=O)Nc1ccc(Br)cc12` (stereo not given), the growth is 70.6% in test [1]; 67.2% in test [2]; 86.9% in test [3]; 10.5% in test [4]; 1.16% (active) in test [5]; 52.4% in test [6]. Besides, the growth was 31.8% in test [7], 1.5% (active) in test [8], 43.4% in test [9] and 86.9% in [10].
For `COc1nc(N)ncc1-c1ccc2ncnc(N3CCc4cc(F)c(Cl)cc43)c2c1`, the growth in test [1] was 34.2%; in [2], -40.3% (active); in test [3], 3.86% (active); in test [4], -54.4% (active); in test [5], -21.5% (active); in test [6], -23.8% (active). Also, the growth in [7] is 41.1%; in [8], 3.34% (active); in test [9] it was -74.9% (active); in [10], -55.5% (active).
As for `Cc1cc(C2(c3cc(C)c(OCC(O)CNc4c(C)n(C)n(-c5ccccc5)c4=O)cc3C(C)C)OC(=O)c3ccccc32)c(C(C)C)cc1OCC(O)CNc1c(C)n(C)n(-c2ccccc2)c1=O` (stereo not given), the growth in test [1] was 34.7%; in test [2], 42%; in test [3], 61%; in test [4], 52%; in test [5] it was 18.2%; in [6] it was -9.82% (active). In addition, the growth in test [7] was 8.24% (active); in [8], 22.4%; in test [9], 24.2%; in [10], 10.6%.
For `COc1cc(C2CC(c3ccc(F)cc3)=Nc3c(N)nc(N)nc3N2)ccc1Oc1nc(Nc2ccc(F)cc2)nc(N(C)C)n1` (stereo not given), the growth is 70% in test [1]; 85.8% in test [2]; 105% in test [3]; 86.3% in test [4]; 10.1% in test [5]; 36.8% in test [6]. Also, the growth was 60.6% in [7], 58.5% in test [8], 43.9% in test [9] and 56.2% in test [10].
Take `O=C1Nc2cc(-c3ccc(NS(=O)(=O)c4ccc(F)c(Cl)c4)cc3)ccc2/C1=C/c1ccc[nH]1`: the growth in test [1] is -25.5% (active); in [2] it was 37%; in test [3], 26.4%; in test [4], 27.2%; in test [5] it was -10.6% (active); in test [6], 37.2%. Besides, the growth in [7] was 6.92% (active); in test [8], 3.71% (active); in [9], 35.6%; in [10], 35.4%.
As to `COC(=O)c1c(C(=O)OC)c2ccc3c4ccccc4ccc3n2c1C(=O)OC`, the growth in test [1] was 102%; in test [2] it was 100%; in test [3] it was 101%; in [4], 110%; in [5], 111%; in test [6], 97.5%. The growth is 100% in test [7], 97.2% in test [8], 100% in [9] and 115% in test [10].

For the origin of these results see PubChem BioAssay (NCI).
